Drawing on PubChem BioAssay (EPA / NIEHS), this text covers outcome and AC50 for 40 compounds.

The structures appear in SMILES notation. Inconclusive results are not listed. The source made the active and inactive calls. The calls were made as follows: active = hit-call score of the fitted dose curve at least 0.9, where 1 is the maximum; inconclusive = response in the unintended direction; inactive = score below 0.9. Peptide text beside a SMILES is read from it.

Sequence of human Peroxisome Proliferator-activated Receptor delta (PPARd), PPARD (gene 5467) (Q03181 whole entry, looked up): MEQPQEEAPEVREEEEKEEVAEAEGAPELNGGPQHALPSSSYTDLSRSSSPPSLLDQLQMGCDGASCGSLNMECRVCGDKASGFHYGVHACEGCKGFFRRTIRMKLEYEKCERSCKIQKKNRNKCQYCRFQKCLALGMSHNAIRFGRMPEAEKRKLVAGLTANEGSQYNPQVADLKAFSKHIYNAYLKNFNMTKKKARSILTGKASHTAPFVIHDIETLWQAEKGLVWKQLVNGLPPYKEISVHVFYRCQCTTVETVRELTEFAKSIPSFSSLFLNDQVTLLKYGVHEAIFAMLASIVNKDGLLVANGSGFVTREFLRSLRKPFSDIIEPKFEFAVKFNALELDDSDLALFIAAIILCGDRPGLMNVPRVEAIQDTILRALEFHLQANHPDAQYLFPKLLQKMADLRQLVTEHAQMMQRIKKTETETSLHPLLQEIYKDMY

The assay has as its target human Peroxisome Proliferator-activated Receptor delta (PPARd), PPARD (gene 5467) (UniProt Q03181). Briefly: ATG_PPARd_TRANS: Attagene TRANS-FACTORIAL HepG2 Assay for human Peroxisome Proliferator-activated Receptor delta (PPARd) (AID 2283002). Here is the method: ATG_TRANS is a cell-based, multiplexed-readout assay that uses HepG2, a human liver cell line, with measurements taken at 24 hours after chemical dosing in a 24-well plate.ATG_PPARd_TRANS is one of 30 assay component(s) measured or calculated from the ATG_TRANS assay. It is designed to make measurements of mRNA induction, a form of inducible reporter, as detected with fluorescence intensity signals by Reverse transcription polymerase chain reaction (RT-PCR) and Capillary electrophoresis technology.Data from the assay component ATG_PPARd_TRANS was analyzed into 1 assay endpoint. This assay endpoint, ATG_PPARd_TRANS, was analyzed in the positive analysis fitting direction relative to DMSO as the negative control and baseline of activity. Using a type of inducible reporter, measures of mRNA for gain-of-signal activity can be used to understand the reporter gene at the transcription factor-level as they relate to the gene PPARD. Furthermore, this assay endpoint can be referred to as a primary readout, because this assay has produced multiple assay endpoints where this one serves a reporter gene function. To generalize the intended target to other relatable targets, this assay endpoint is annotated to the nuclear receptor intended target family, where the subfamily is non-steroidal.
Human liver HepG2 cells are transiently transfected with multiple reporter transcription units (MRTUs) in 6-well plates using FuGene 6 reagent (Roche; 3 ml FuGene/1 mg DNA). The MRTU constructs are regulated by a cis-regulating element (promoter). […] A major difference between the CIS and TRANS system is that in CIS activities of endogenous TFs are measured, whereas the TRANS assay evaluates changes in activities of exogenous, chimeric NR-Gal4 proteins. […] At the end of 24 hour incubation, total RNA was isolated using TriZol reagent (Invitrogen). The isolated RNA is then reverse-transcribed using oligo(dT) primer and Mo-MLV reverse transcriptase (Invitrogen) with DNAse I (Ambion) treatment for 30 min. The one-tenth of the produced cDNA was amplified by PCR using Taq DNA polymerase (Invitrogen) and two reporter sequence-specific primers. The PCR products were fluorescently labeled by primer extension with 6-arboxyfluorescein (6-FAM) 5'-labeled reporter sequence-specific primer (2 min at 95 C, 20 s at 68 C and 10 min at 72 C) and these products were digested with 5U of HpaI (New England Biolabs) for 2h at 37 C. The fragments were purified using Qiaquick PCR columns (Qiagen), analyzed on an ABI 3130xL genetic analyzer (Applied Biosystems) with peak positions identified by using a set of X-rhodamine (ROX)-labeled MapMarker1000 molecular weight standards (BioVentures). The raw capillary electrophoresis data was processed using Attagraph software (Attagene).
Consider `CC1=NN(c2ccc(S(=O)(=O)O)cc2)C(=O)C1N=Nc1ccccc1` (stereo not given), for which the call was inactive.

Consider `CC1OC(=O)C(C)OC1=O` (stereo not given), for which the compound was classed as inactive.

In the case of `CC(=O)OCCc1ccccc1`, the compound was classed as inactive.

On to `CC(CC=O)CC(C)(C)C` (stereo not given), for which the compound was classed as inactive.

With `C=CCCCCCCCCO`, the outcome was inactive.

Turning to `C=CCOC(=O)c1ccc(C(=O)OCC=C)c(C(=O)OCC=C)c1`, the call was inactive.

Regarding `CCCCCCCCCCCCc1ccc(O)cc1`, the compound was classed as inactive.

Consider `CCC(C)N` (stereo not given), for which the call was inactive.

On to `[Cl][Eu]([Cl])[Cl]`, for which the result was inactive.

On to `O=C1CCCCCCCCCCC1`, for which the outcome was inactive.

As for `CC(C)(CO)COC(=O)C(C)(C)CO`, the call was inactive.

With `CCN(CC)c1cccc(C)c1`, the result was inactive.

`CC=CC(=O)OCC(C)C`: the call was inactive.

Regarding `CCCCCCCCCCCCCCCCCCOS(=O)(=O)O`, the half-maximal activity concentration (AC50) is 112 µM (active).

As to `CC(Cl)COP(=O)(OCC(C)Cl)OCC(C)Cl` (stereo not given), the compound was classed as inactive.

For `Cc1ccc(C)c(OCCCC(C)(C)C(=O)O)c1`, the outcome was inactive.

Consider `O=c1c(O)c(-c2ccc(O)cc2O)oc2cc(O)cc(O)c12`, for which the compound was classed as inactive.

Consider `CO[Si](CCCS)(OC)OC`, for which the compound was called inactive.

On to `CC(C)=CCl`, for which the result was inactive.

For `c1ccc(-c2nc3ccccc3[nH]2)cc1`, the compound was classed as inactive.

With `CCCSSCCC`, the compound was called inactive.

As for `CCCCOCCOCCOC(C)=O`, the call was inactive.

In the case of `CCOC(=O)c1ccc(C)cc1`, the outcome was inactive.

On to `O=C(Oc1ccccc1)c1ccccc1C(=O)Oc1ccccc1`, for which the compound was called inactive.

On to `CC(=O)OC1CCCCC1`, for which the outcome was inactive.

As to `CCCCCCCCCCCC(=O)N(C)CC(=O)O`, the half-maximal activity concentration (AC50) is 35.2 µM (active).

As for `O=C(O)CCCC(=O)O`, the result was inactive.

As to `C=C(C)C(=O)OCCCCCCCCCCCC`, the compound was called inactive.

Regarding `C=CC(=O)NCOCCCC`, the call was inactive.

Consider `C=Cc1cccc(C)c1`, for which the compound was called inactive.

On to `COc1cc(C)ccc1O`, for which the call was inactive.

Take `O=C(OCCc1ccccc1)c1ccccc1`: the compound was called inactive.

In the case of `c1ccc2c(c1)[nH]c1ccccc12`, the outcome was inactive.

As for `CC1(C)CC(O)CC(C)(C)N1[O]`, the compound was called inactive.

Turning to `CCCCCC1=CCCC1=O`, the compound was called inactive.

For `COC(=O)[C@H](Cc1ccccc1)NC(=O)[C@@H](N)CC(=O)O` (H-Asp-Phe-OMe), the compound was called inactive.

Consider `CCOC(=O)OC(=O)OCC`, for which the outcome was inactive.

Turning to `CCCCCCC=O`, the outcome was inactive.

As to `CC/C=C\CCOC(=O)c1ccccc1O`, the result was inactive.

Take `O=C(O)CC(C(=O)O)S(=O)(=O)O` (stereo not given): the result was inactive.
